Results filed as inconclusive are left out. The source made the active and inactive calls. Unless noted, calls follow the shape of the dose curve; as a rule, active = well fitted curve in the direction sought with a large enough effect in the repeat runs; inconclusive = weak or mixed curves; inactive = no such curve, though single readings can be large; an effect the other way counts as inactive or inconclusive.
Key:
[1] = qHTS assay to identify aromatase inhibitors - cell viability counter screen (AID 743084);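 also: cells stimulated with testosterone during compound exposure; nearly all actives have a fitted effect of over 55% in size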
[2] = qHTS assay to identify small molecule that activate the aryl hydrocarbon receptor (AhR) signaling pathway - cell viability counter screen (AID 743086);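 also: HepG2 liver cells carrying the AhR DRE luciferase reporter; series mostly up to about 70 µM; nearly all actives have a fitted effect of over 45% in size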
Summary of the method: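 HepG2-AhR-luc (HG2L7.5c1) cells, 4000/well, treated 24 h at 37 C with compound; viability measured as CellTiter-Fluor fluorescence after 30 min in the same wells as the luciferase read.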

[3] = biological target: Peroxisome proliferator-activated receptor gamma (Homo sapiens) (UniProt P37231); experiment: qHTS assay to identify small molecule agonists of the peroxisome proliferator-activated receptor gamma (PPARg) signaling pathway (AID 743094; active = well fitted activation curve with a large enough effect in the signal ratio in the repeat runs, not every such curve was filed as active; the % refers to the signal ratio)
Sequence of Peroxisome proliferator-activated receptor gamma (Homo sapiens) (P37231 whole entry, looked up): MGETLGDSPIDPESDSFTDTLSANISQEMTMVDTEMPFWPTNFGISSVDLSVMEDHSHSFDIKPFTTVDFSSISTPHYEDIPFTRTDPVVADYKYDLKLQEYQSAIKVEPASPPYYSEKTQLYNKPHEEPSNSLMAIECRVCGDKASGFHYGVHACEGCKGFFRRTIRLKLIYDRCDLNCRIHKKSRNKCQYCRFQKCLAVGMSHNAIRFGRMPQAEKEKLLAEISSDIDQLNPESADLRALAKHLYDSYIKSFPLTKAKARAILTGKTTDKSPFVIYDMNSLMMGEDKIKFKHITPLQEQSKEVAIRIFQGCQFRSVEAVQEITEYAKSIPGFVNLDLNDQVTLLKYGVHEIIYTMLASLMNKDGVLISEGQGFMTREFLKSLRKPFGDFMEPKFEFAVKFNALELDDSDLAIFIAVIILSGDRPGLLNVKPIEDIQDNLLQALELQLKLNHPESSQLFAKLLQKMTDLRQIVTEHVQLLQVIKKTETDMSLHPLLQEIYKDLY
Summary of the method: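 HEK293H PPARg-bla cells, 5 h settle at 37C/5% CO2; compound (DMSO) 17 h, 37C; B/G FRET substrate 1 h RT; fluorescence intensity read-out. qHTS format.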

[4] = qHTS assay to identify small molecule antagonists of the peroxisome proliferator-activated receptor gamma (PPARg) signaling pathway - cell viability counter screen (AID 743194); also: nearly all actives have a fitted effect of over 55% in size
Summary of the method: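 Cytotoxicity counter screen in PPARg-bla HEK293H cells, same wells as reporter assay. Compounds plus 50 nM rosiglitazone (final) for 17 h at 37 C, then viability read by CellTiter-Glo luminescence.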

[5] = qHTS assay for small molecule agonists of the antioxidant response element (ARE) signaling pathway - cell viability counter screen (AID 743203; calls by dose curve; also: nearly all actives have a fitted effect of over 55% in size)
Summary of the method: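 Luminescence read-out (CellTiter-Glo, 30 min at room temperature) measured cell viability in the same wells as the ARE beta-lactamase reporter. HepG2 ARE-bla cells were treated with compounds for 16 hrs at 37C/5% CO2.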

[6] = qHTS assay for small molecule activators of the heat shock response signaling pathway - cell viability counter screen (AID 743209); also: nearly all actives have a fitted effect of over 50% in size
Summary of the method: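 HSE-bla HeLa; 1500 cells/well; overnight 37 C, 5% CO2; compound 5 h 37 C; LiveBLAzer B/G substrate 2.5 h RT; CellTiter-Glo 30 min RT; luminescence.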

[7] = qHTS assay to identify small molecule agonists of the peroxisome proliferator-activated receptor delta (PPARd) signaling pathway - cell viability counter screen (AID 743211); also: nearly all actives have a fitted effect of over 55% in size
Summary of the method: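 PPARd-bla HEK293H cells (UAS-beta-lactamase reporter) were treated with compounds for 17 h at 37 C. Viability was then read in the same wells by CellTiter-Glo luminescence after 30 min at room temperature.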

[8] = biological target: Peroxisome proliferator-activated receptor delta (Homo sapiens) (UniProt Q03181); experiment: qHTS assay to identify small molecule agonists of the peroxisome proliferator-activated receptor delta (PPARd) signaling pathway (AID 743212; calls by dose curve)
Sequence of Peroxisome proliferator-activated receptor delta (Homo sapiens) (Q03181 whole entry, looked up): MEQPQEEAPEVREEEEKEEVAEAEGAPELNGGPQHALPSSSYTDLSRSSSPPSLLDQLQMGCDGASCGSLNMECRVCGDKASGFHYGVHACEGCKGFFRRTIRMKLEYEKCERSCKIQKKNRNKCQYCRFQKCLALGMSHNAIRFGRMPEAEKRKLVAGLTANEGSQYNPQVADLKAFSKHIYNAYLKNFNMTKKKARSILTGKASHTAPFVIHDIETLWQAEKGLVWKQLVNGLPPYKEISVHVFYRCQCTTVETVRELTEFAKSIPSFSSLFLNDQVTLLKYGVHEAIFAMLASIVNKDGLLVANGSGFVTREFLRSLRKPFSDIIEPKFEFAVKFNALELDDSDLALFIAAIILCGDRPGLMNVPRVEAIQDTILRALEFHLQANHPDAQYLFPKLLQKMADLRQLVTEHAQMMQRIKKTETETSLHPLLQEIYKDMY
Summary of the method: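 Read-out: beta-lactamase FRET fluorescence after 2 h room-temperature incubation with LiveBLAzer B/G substrate. Cells were HEK293H carrying a UAS-bla reporter for PPARd, treated at 37 C with DMSO-dissolved compounds.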

[9] = qHTS assay to identify small molecule antagonists of the peroxisome proliferator-activated receptor delta (PPARd) signaling pathway - cell viability counter screen (AID 743213); also: nearly all actives have a fitted effect of over 50% in size
Summary of the method: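 Viability counter-screen, qHTS format: PPARd-bla HEK293H, L165041 300 nM final, 17 h compound exposure at 37 C, CellTiter-Glo luminescence after 30 min RT.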

[10] = biological target: Bile acid receptor (Homo sapiens) (UniProt Q96RI1); experiment: qHTS assay to identify small molecule antagonists of the farnesoid-X-receptor (FXR) signaling pathway (AID 743217; active = well fitted inhibition curve with a large enough effect in the signal ratio in the repeat runs, not every such curve was filed as active; the % refers to the signal ratio)
Sequence of Bile acid receptor (Homo sapiens) (Q96RI1 whole entry, looked up): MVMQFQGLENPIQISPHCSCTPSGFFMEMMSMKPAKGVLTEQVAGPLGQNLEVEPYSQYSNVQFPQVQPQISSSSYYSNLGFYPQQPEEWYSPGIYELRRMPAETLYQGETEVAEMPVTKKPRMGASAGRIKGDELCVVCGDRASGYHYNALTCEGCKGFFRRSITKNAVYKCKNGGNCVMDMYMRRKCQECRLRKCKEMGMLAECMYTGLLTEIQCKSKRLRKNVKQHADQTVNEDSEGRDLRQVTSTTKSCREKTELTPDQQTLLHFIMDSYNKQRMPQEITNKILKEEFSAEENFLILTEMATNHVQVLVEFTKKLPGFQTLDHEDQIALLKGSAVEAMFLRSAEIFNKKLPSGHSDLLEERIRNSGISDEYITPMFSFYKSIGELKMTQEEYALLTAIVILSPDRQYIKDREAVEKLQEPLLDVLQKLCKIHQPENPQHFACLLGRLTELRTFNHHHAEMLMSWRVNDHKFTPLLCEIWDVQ
Summary of the method: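 Read-out: beta-lactamase FRET fluorescence (LiveBLAzer B/G substrate, 2 h, room temperature) in GeneBLAzer FXR-UAS-bla HEK 293T cells. Compounds were co-dosed with 50 uM chenodeoxycholic acid (final) and incubated 16 h at 37 °C.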

[11] = qHTS assay to identify small molecule agonists of the farnesoid-X-receptor (FXR) signaling pathway - cell viability counter screen (AID 743218); also: nearly all actives have a fitted effect of over 45% in size
Summary of the method: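 Luminescence from CellTiter-Glo, read after 30 min at RT, reports viability of GeneBLAzer FXR-UAS-bla HEK 293T cells treated 16 h with compounds in the wells used for the beta-lactamase reporter.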

[12] = biological target: Bile acid receptor (Homo sapiens) (UniProt Q96RI1); experiment: qHTS assay to identify small molecule agonists of the farnesoid-X-receptor (FXR) signaling pathway (AID 743220; active = well fitted activation curve with a large enough effect in the signal ratio in the repeat runs, not every such curve was filed as active; the % refers to the signal ratio)
Summary of the method: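 FXR-UAS-bla HEK 293T cells carrying a UAS-driven beta-lactamase reporter were plated for 5 h at 37C/5% CO2, then exposed to DMSO-dissolved Tox21 10K compounds for 16 h at 37C. A LiveBLAzer B/G FRET substrate was loaded for 2 h at room temperature before fluorescence reading.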

[13] = qHTS assay to identify small molecule antagonists of the farnesoid-X-receptor (FXR) signaling pathway - cell viability counter screen (AID 743221; active = well fitted cell-killing curve with a large enough effect in the repeat runs, not every such curve was filed as active; also: nearly all actives have a fitted effect of over 50% in size)
Summary of the method: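 FXR-UAS-bla HEK 293T cells were treated with test compounds plus chenodeoxycholic acid (50 uM final) for 16 h at 37 C. Cell viability in the same wells was then read as CellTiter-Glo luminescence after 30 min at room temperature.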

[14] = biological target: Vitamin D3 receptor (Homo sapiens) (UniProt P11473); experiment: qHTS assay to identify small molecule agonists of the vitamin D receptor (VDR) signaling pathway (AID 743222; calls by dose curve)
Sequence of Vitamin D3 receptor (Homo sapiens) (P11473 whole entry, looked up): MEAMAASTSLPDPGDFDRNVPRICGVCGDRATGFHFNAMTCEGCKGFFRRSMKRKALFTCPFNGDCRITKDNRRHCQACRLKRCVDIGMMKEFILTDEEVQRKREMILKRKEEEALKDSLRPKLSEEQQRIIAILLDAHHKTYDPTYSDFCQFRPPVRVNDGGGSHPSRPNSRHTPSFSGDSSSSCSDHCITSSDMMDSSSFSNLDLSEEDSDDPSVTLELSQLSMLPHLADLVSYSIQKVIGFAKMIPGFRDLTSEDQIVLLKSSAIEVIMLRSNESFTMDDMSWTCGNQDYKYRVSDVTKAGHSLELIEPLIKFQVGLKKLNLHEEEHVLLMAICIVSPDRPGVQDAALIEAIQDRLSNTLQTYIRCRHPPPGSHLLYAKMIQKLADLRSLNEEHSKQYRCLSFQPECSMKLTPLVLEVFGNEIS
Summary of the method: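 Beta-lactamase reporter readout (LiveBLAzer B/G FRET, 2 h RT) in VDR-bla cells after 16 h compound treatment at 37C, 5% CO2; cells pre-incubated 4 h before pin transfer of DMSO solutions.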

[15] = biological target: Vitamin D3 receptor (Homo sapiens) (UniProt P11473); experiment: qHTS assay to identify small molecule antagonists of the vitamin D receptor (VDR) signaling pathway (AID 743223; active = well fitted inhibition curve with a large enough effect in the signal ratio in the repeat runs, not every such curve was filed as active; the % refers to the signal ratio)
Summary of the method: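 VDR-bla cells were plated, incubated 4 h at 37C, then given compound and 1alpha,25-dihydroxyvitamin D3 (3 nM final). After 16 h at 37C, LiveBLAzer B/G FRET substrate was added for 2 h at room temperature and fluorescence read.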

[16] = qHTS assay for small molecule agonists of the antioxidant response element (ARE) signaling pathway (AID 743202; active = well fitted activation curve with a large enough effect in the signal ratio in the repeat runs, not every such curve was filed as active; the % refers to the signal ratio)
Summary of the method: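 HepG2 ARE-bla reporter line, 2,000 cells/well; 5 h preincubation 37 C/5% CO2; compound (DMSO) 16 h 37 C; B/G FRET substrate 2 h RT; fluorescence intensity.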

[17] = qHTS assay for small molecule activators of the heat shock response signaling pathway (AID 743210; active = well fitted activation curve with a large enough effect in the signal ratio in the repeat runs, with a control signal flat, not every such curve was filed as active; the % refers to the signal ratio;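 also: HeLa cells with beta-lactamase reporter driven by heat shock elements; series mostly up to about 63 µM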)
Summary of the method: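 Beta-lactamase reporter read-out: FRET substrate fluorescence after 2.5 h at RT, following 5 h compound treatment at 37 C of HeLa cells carrying HSE-driven bla reporter; quantitative HTS format.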

[18] = biological target: Peroxisome proliferator-activated receptor gamma (Homo sapiens) (UniProt P37231); experiment: qHTS assay to identify small molecule antagonists of the peroxisome proliferator-activated receptor gamma (PPARg) signaling pathway (AID 743191; calls by dose curve; also: series mostly up to about 63 µM; nearly all actives have a fitted effect of over 30% in size)
Summary of the method: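 GeneBLAzer PPARg UAS-bla HEK293H cells, 5 h post-plating, exposed to compounds 17 h at 37C. LiveBLAzer B/G FRET substrate added for 1 h at room temperature; beta-lactamase reporter read by fluorescence intensity.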

[19] = biological target: Peroxisome proliferator-activated receptor delta (Homo sapiens) (UniProt Q03181); experiment: qHTS assay to identify small molecule antagonists of the peroxisome proliferator-activated receptor delta (PPARd) signaling pathway (AID 743215; active = well fitted inhibition curve with a large enough effect in the signal ratio in the repeat runs, not every such curve was filed as active; the % refers to the signal ratio;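 also: cells stimulated with agonist L165041 at 300 nM final during compound exposure; series mostly up to about 62 µM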)
Summary of the method: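 HEK293H GeneBLAzer PPARd UAS-bla reporter cells; cpd + L165041 300 nM final, 17 h 37 C; LiveBLAzer B/G FRET substrate 2 h RT; fluorescence intensity read-out. Antagonist mode.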

Measured: Potency

CC(=O)C1C(=O)C=C(C)OC1=O (stereo unspecified)
not listed: [16] | [17] | [18] | [19]
inactive: all other assays above

CCC(C(=O)OCCN1CCOC(c2ccccc2)C1C)c1ccccc1 (stereo unspecified)
not listed: [1] | [2] | [3] | [10] | [12] | [15] | [18] | [19]
inactive: all other assays above

COC(=O)CCCCC(CCSS/C(CCO)=C(\C)N(C=O)Cc1cnc(C)nc1N)SC(C)=O (stereo unspecified)
not listed: [1] | [2] | [3] | [4] | [14] | [15] | [19]
inactive: all other assays above

CC12CCC(C1)C(C)(C)C2O (stereo unspecified)
not listed: [4] | [12] | [13] | [16] | [19]
inactive: all other assays above

COc1cc(/C=C/C(N)=O)cc(OC)c1OC
not listed: [1] | [2] | [3] | [15] | [17] | [18]
inactive: all other assays above

O=C1OCCO1
not listed: [4] | [9] | [15] | [16] | [17]
inactive: all other assays above

CCOc1ccccc1OCC1CNCCO1 (stereo unspecified)
not listed: [1] | [2] | [3] | [10] | [12] | [17] | [19]
inactive: all other assays above

CCCCCc1cccc(=O)o1
not listed: [15] | [16] | [17] | [18] | [19]
inactive: all other assays above

O=C1NC(c2ccccc2)(c2ccccc2)C(=O)N1COP(=O)(O)O
not listed: [1] | [2] | [3] | [8] | [10] | [11] | [19]
inactive: all other assays above

N[C@@H](CSCCCO)C(=O)O
not listed: [6] | [8] | [10] | [12] | [18]
inactive: all other assays above

— PubChem BioAssay (Tox21)
